Structures are written as SMILES. “And” between values parts separate entries of the source, which are not always exact repeats. Equal values may be shown once. In all, about 16,000 compounds went through this assay and about 5,700 (36%) were called active. Not shown: some 24% with an inconclusive outcome. This is one part of the list. A number with no mark means an inactive call. Calls come from the whole dose curve; as a rule, active = well fitted curve in the direction sought with a large enough effect; inconclusive = small, poorly fitted or top-dose-only effect, or effect the other way; inactive = no such curve, though single readings can be large or run the other way.
% is set by controls: 0 for no effect and ±100 for the full control effect.

Sequence of Cytochrome P450 1A2 (Homo sapiens) (P05177 whole entry, looked up): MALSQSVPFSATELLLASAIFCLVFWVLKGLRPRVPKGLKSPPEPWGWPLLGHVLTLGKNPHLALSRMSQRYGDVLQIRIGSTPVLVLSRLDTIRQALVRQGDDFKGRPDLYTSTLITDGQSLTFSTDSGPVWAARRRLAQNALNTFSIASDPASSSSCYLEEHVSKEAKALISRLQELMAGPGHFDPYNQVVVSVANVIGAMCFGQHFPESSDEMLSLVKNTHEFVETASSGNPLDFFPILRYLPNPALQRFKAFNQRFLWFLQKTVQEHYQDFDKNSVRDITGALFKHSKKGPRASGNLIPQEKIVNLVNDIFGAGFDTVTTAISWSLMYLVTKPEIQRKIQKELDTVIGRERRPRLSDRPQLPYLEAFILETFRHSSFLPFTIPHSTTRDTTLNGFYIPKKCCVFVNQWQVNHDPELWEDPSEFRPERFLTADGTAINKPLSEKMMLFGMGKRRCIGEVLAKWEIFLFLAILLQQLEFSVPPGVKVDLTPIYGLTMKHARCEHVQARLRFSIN

This assay has as its target Cytochrome P450 1A2 (Homo sapiens) (UniProt P05177). Description: Cytochrome panel assay with activity outcomes. The following applies: recombinant CYP, pro-luciferin dealkylation, luminescence, p450-cyp1a2; series mostly up to 57.1 µM; activity, negative = inhibition: at the top concentration.
In the case of `N#CC(c1ccc(Cl)cc1)(c1ncc(C(F)(F)F)cc1Cl)N1CCOCC1` (centres undefined), the “activity, negative = inhibition” value is -17.8%.
Same read-out and setting: the value for `CC(C)C(NC(=O)C1CCCCC1)C(=O)NC1CCN(Cc2ccccc2)CC1` (centres undefined) was -3.86%; that for `CCCNc1[nH]c(=O)n(C)c(=O)c1N=O` was 0.913%; that for `CCn1nnnc1SCC(=O)NC1CCCC1` was -18%.
As usually defined, the AC50 is the concentration at which the activity in the assay is half-maximal. Regarding `NCCNC(=O)c1ncsc1-c1cccc(F)c1`, the half-maximal activity concentration (AC50) is 10 µM (active).
Regarding `O=C(O)CN(CCOCCOCCN(CC(=O)O)CC(=O)O)CC(=O)O`, the “activity, negative = inhibition” value is -12.6%.
Consider `C=C(C)C1CC=C(C)/C(=N/NC(=O)c2ccc(NC(=O)c3cccc(C)c3)cc2)C1` (centres undefined), for which the “activity, negative = inhibition” value was -8.69%.
Take `CC(C)C(C(=O)NCC1CCCO1)N(Cc1ccco1)C(=O)CNS(=O)(=O)c1ccc(F)cc1` (centres undefined): the “activity, negative = inhibition” value was -23.5%.
In the case of `CCOC(=O)CCCNC(=O)c1cncc(Br)c1`, the half-maximal activity concentration (AC50) is 12.6 µM (active).
`CCOc1cccc(OCCCNCCCOC)c1`: the AC50 was 8.91 µM (active).
In the case of `COc1ccc(-c2cc(C3CCN(c4ccc(C(C)=O)cc4[N+](=O)[O-])CC3)[nH]n2)cc1`, the AC50 was 7.08 µM (active).
As for `COc1ccc(NC(=O)N2CCC3(CC2)CCN(S(C)(=O)=O)CC3)cc1`, the “activity, negative = inhibition” value is 3.99%.
On the same count and under the same terms, the value for `COc1ccccc1S(=O)(=O)Nc1ccc(-c2nnc3n2CCCCC3)cc1` was 0.614%; that for `O=C(CC1(O)CCCCC1)OC1CCCC1` was -12.2% [at 11.4 µM].
Take `CN(C)Cc1ccccc1-c1nccc(NC2CC2)n1`: the AC50 was 1.58 µM (active).
For the molecule `Cc1nn(CC(=O)NCCN2CCOCC2)c(C)c1[N+](=O)[O-]`, the “activity, negative = inhibition” value is 8.46%.
Take `O=C1[C@H]2[C@H]3[C@H](O)[C@H](O)C/C(=N/OC[C@@H](O)COCc4ccco4)[C@@H]3CC[C@@H]2C(=O)N1Cc1ccccc1`: the activity, negative = inhibition was 11.1% [at 11.4 µM].
Regarding `COc1ccc(-c2cc(C(F)(F)F)nc(N3CCCCC3)n2)cc1OC`, the AC50 is 0.631 µM (active).
Consider `CC(C)=CCC/C(C)=C/CO/N=C1/C[C@@H](O)[C@@H](O)[C@@H]2[C@@H]3C(=O)N(Cc4ccccc4)C(=O)[C@H]3CC[C@H]12`, for which the “activity, negative = inhibition” value is 3.92% [at 11.4 µM].
In the case of `COc1cccc(-c2nccc(-n3ccnc3)n2)c1`, the AC50 was 0.0316 µM (active).
Same read-out and setting: the value for `Cc1ccc2nc(NC(=O)CSCC(=O)OCC(=O)c3ccc(Br)cc3)sc2c1` was 8.91 µM (active).
Turning to `COc1ccc(CC(=O)Nc2ccc(-c3noc(-c4cccc(OC)c4)n3)cc2)cc1`, the “activity, negative = inhibition” value is -14.6%.
`CCCSc1nc(SCC(=O)NCc2ccccc2)c2c3c(sc2n1)COC(C)(CC)C3` (centres undefined): the “activity, negative = inhibition” value was -24.1%.
Turning to `COc1cccc(Cn2c(=O)c(-c3cccc(C#N)c3)nc3cnc(Nc4ccccc4)nc32)c1`, the “activity, negative = inhibition” value was 0.136%.
Take `COc1ccc(S(=O)(=O)NCc2ccc(C(=O)N3CCN(c4ccccn4)CC3)cc2)cc1`: the “activity, negative = inhibition” value was -28.2%.
Same read-out and setting: for `CCCCNC(=O)C1CCN(Cc2ccccn2)CC1` the value was 5.66%; for `O=C(NNC(=O)c1ccccc1O)c1ccc(Cl)cc1`, -29.5%; for `COc1ccc(O[C@H]2C=C[C@@H](c3ccccc3)O[C@H]2COC(=O)CC/C(C)=N\O[C@@H](C)c2cc(-c3c(C)cc(C)cc3C)no2)cc1`, -2.73% [at 11.4 µM].
For `COC(=O)[C@@]1(Cc2ccccc2)[C@H]2c3cc(C(=O)N(C)C)n(Cc4ccsc4Br)c3C[C@H]2CN1C(=O)c1ccccc1`, the “activity, negative = inhibition” value was -17.5%.
`CCNc1ncc2nc(-c3ccc(Cl)cc3)c(=O)n(C[C@H]3CCCO3)c2n1`: the concentration at half-maximal activity (AC50) was 0.794 µM (active).
On the same count and under the same terms, the value for `CCc1cc2c(Sc3nc4ccccc4s3)ncnc2s1` was 1.58 µM (active).
`O=c1cc(CF)[nH]c(=S)[nH]1`: the activity, negative = inhibition is -23.3% [at 11.4 µM].
Turning to `O=C1C[C@@H](O)[C@@H](O)[C@H]2[C@@H]3C(=O)N(C[C@@H]4CCCO4)C(=O)[C@@H]3CC[C@H]12`, the activity, negative = inhibition is -4.6% [at 11.4 µM] and -8.21% [at 11.4 µM].
As for `Cc1cc(C)n(-c2ccc(Cl)c(C(=O)O)n2)n1`, the “activity, negative = inhibition” value is -1.29%.
As to `COc1ccccc1CNc1cc(-c2ccccc2OC)ncn1`, the AC50 is 2.51 µM (active).
On the same count and under the same terms, the value for `CCNc1ncc2nc(-c3cc(F)cc(F)c3)c(=O)n(Cc3cccs3)c2n1` was 5.01 µM (active); that for `COc1ccc(C(=O)NC(=S)NC(C)(C)C)cc1Br` was 0.562 µM (active).
Still for that read-out and setting: for `Cc1cccc(Nc2ccccc2C(=O)OCC(=O)NCc2ccco2)c1C` the value was 12.6 µM (active).
Take `Cc1c(C)n(C)c2ccc(C(=O)Nc3cccc4ccccc34)cc12`: the AC50 is 2 µM (active).
With `CN(C)CC/C=C1\c2ccccc2CSc2ccccc21`, the “activity, negative = inhibition” value is -6.68% [at 25.6 µM].
With `CCCc1cc(C(=O)Cc2nc3ccccc3s2)c(O)cc1O`, the AC50 was 2.24 µM (active).
For `Cc1cccc(Cn2cnc3c(NS(C)(=O)=O)c(C)c(C)cc32)c1`, the half-maximal activity concentration (AC50) was 3.16 µM (active).
Turning to `CC(C)CC(=O)Nc1ccc2c(c1)oc1ccccc12`, the AC50 was 0.794 µM (active).
Still for that read-out and setting: the value for `C/C(=N\OC(=O)c1ccccc1)c1cc(-c2ccc(Cl)cc2)no1` was 2.82 µM (active).
The same measure, in the same setting: for `COc1ccc(-n2c(=O)c(C)nc3cnc(N(C)C)nc32)cc1` the value was 6.31 µM (active).
Regarding `COc1ccc(-c2cc(C3CCN(c4cc(Cl)nc(N)n4)CC3)[nH]n2)cc1`, the half-maximal activity concentration (AC50) is 15.8 µM (active).
On the same count and under the same terms, for `CCN(CCO)Cc1csc2cccc(Br)c12` the value was 11.2 µM (active).
For `O=C(Nc1cccc(F)c1)N1CCC2(CCNCC2)CC1`, the “activity, negative = inhibition” value was 11.5%.
Turning to `N#Cc1ccc(CN2CCC3(CC2)CCN(S(=O)(=O)c2ccccc2)CC3)cc1`, the “activity, negative = inhibition” value is -22.8%.

Values taken from PubChem BioAssay AID1851 (National Center for Advancing Translational Sciences (NCATS), 2009).
